Source: PubChem BioAssay AID430 (Sanford-Burnham Center for Chemical Genomics, 2006)
The campaign covered roughly 63,000 compounds. About 1,100 (1.7%) were called active. This excerpt belongs to a sample that is enriched for actives. Potency and affinity values are given separately. Unmarked numbers belong to inactive results. Cut-off read from the data, not from the text of the source: active = cytotoxicity above about 50%; inactive = the rest.

assay: cytotoxicity in HPDE-C7 cells, cell-based, fluorescence, HTS (AID 430); conditions: HPDE-C7 pancreatic duct cells viability, at 10 µM, stronger effect = higher value;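 note: cells exposed to compound for 48 hours before viability readout; 0% = vehicle and 100% = reference cytotoxic drug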

Row | SMILES | cytotoxicity
1 | Fc1ccc(C2=Nn3c(nnc3-c3n[nH]c4c3CCC4)SC2)cc1 | 0.5%
2 | CCc1nnc(NC(=O)CSc2nccn2-c2cc(C)cc(C)c2)s1 | 7.6%
3 | CC1=C(C(=O)Nc2ccccn2)C(c2ccc(F)cc2)n2ncnc2N1 (stereo unspecified) | -6%
4 | Cc1ccc(Cl)cc1N1CCN(C(=O)C2CCN(c3nnc(-n4cccc4)s3)CC2)CC1 | 43.7%
5 | COC(=O)c1nc2nc(C)cc(C(F)(F)F)n2n1 | -8.4%
6 | Cc1c(C#N)c(SCC(N)=O)nc2c1CCCC2 | -21%
7 | COc1cccc(C2=NOC(C(=O)NCc3ccco3)C2)c1 (stereo unspecified) | 40.7%
8 | COc1ccc(-n2c(SCCC#N)nnc2-c2cc(Cl)ccc2OC)cc1Cl | 50.2% (active)
9 | CCCCOc1ccccc1C1CC(=O)NC2=C1C(=O)CCC2 (stereo unspecified) | 71.2% (active)
10 | COc1ccc(C2C3=C(N=C4SCC(=O)N42)c2ccccc2CC3)cc1OC (stereo unspecified) | 19.3%
11 | COc1ccc(C2(CCN)CC(C)N(C)CC2C)cc1 (stereo unspecified) | -5.8%
12 | CN(C)/C=C1\N=C(c2ccc3c(c2)OCO3)OC1=O | -1.7%
13 | O=C(OCc1cc2ccccc2[nH]c1=O)c1ccco1 | 20.9%
14 | Cn1c(=O)[nH]c(=O)c2c1nc(N1CCN(c3cccc(Cl)c3)CC1)n2CCCc1ccccc1 | 5.2%
15 | O=C(CSc1nc(O)cc(=O)[nH]1)N1CCCc2ccccc21 | 2.5%
16 | CCCC(=O)Nc1cc(OC)c(OC)cc1C(=O)O | 6.8%
17 | Oc1ccc2oc3c(c2c1/C=N/n1cnnc1)CCCC3 | -15.1%
18 | CC(=O)Nc1ccc(NC(=O)c2c(C)nc3ccccn23)cc1 | 6.8%
19 | Oc1ccc(CN2CCN(Cc3ccccc3)CC2)c2cccnc12 | 6.2%
20 | CN(Cc1ccccc1)C(=O)CSc1nnc(-c2ccco2)n1-c1ccccc1 | -10.3%
21 | COc1ccc(-c2nc(N)ncc2Oc2ccccc2Br)c(O)c1 | -2.2%
22 | O=C(CSc1nc2cc(Cl)ccc2s1)N1CCN(C(=O)c2ccco2)CC1 | -2.2%
23 | COc1ccc(C(=O)n2c(-c3ccco3)nc3ccccc32)cc1 | 66.4% (active)
24 | COc1ccc(-n2c(N)c(C(=O)NCc3ccco3)c3nc4ccccc4nc32)c(OC)c1 | 14.2%

Row | SMILES | cytotoxicity
25 | COc1cc(C(=O)N2CCN(c3cccc(C)c3C)CC2)cc(OC)c1OC | 67.4% (active)
26 | O=C(NCc1ccccn1)c1ccc(COc2ccc(Cl)cc2)o1 | 4.2%
27 | COc1cccc(CN(Cc2cccnc2)S(=O)(=O)c2ccc(-n3cnnn3)c(C)c2)c1 | 4.5%
28 | COC(=O)c1ccc(Nc2cc(C)nc3nc(C)nn23)cc1 | 5.7%
29 | COc1cc(CC(=O)NCc2ccc3c(c2)OCO3)cc(OC)c1OC | -7.2%
30 | CCCSc1nnc2n(C)c(=O)c3c4c(sc3n12)CCC4 | 4.3%
31 | CCOC(=O)Cc1csc(NS(=O)(=O)c2ccc3c4c(cccc24)C(=O)N3CC)n1 | 8.7%
32 | Cn1c(=O)c(=O)n(C)c2cc(S(=O)(=O)N3CCCCC3)ccc21 | 2%
33 | CSc1nc2cc(F)c(F)cc2n1C | -9.5%
34 | Cc1csc(NC(=O)c2sc3nc(-c4cccs4)ccc3c2N)n1 | 60.5% (active)
35 | CCOc1ccc(-c2nc(N)ncc2-c2ccccc2)c(O)c1 | 2.3%
36 | CCC(C)(C)n1nnnc1C(c1cc2cc(OC)ccc2[nH]c1=O)N1CCc2ccccc21 (stereo unspecified) | 2.6%
37 | COc1cccc(N2CCN(C(=O)CCn3c(=S)[nH]c4cc5c(cc4c3=O)OCO5)CC2)c1 | -14.3%
38 | COc1cccc(C2C=C(c3ccc(Br)s3)Nc3ncnn32)c1OC (stereo unspecified) | -9.3%
39 | CCC(CC)C(=O)Nc1cccc(C(=O)NCc2ccco2)c1 | -24.1%
40 | CCOC(=O)c1oc2ccc(S(=O)(=O)n3nc(-c4ccc(OC)cc4)cc3N)cc2c1C | 54.2% (active)
41 | Cc1ccc(O)c(C(=O)c2cnc3c(c2)CN(CCC(C)C)C(=O)N3)c1 | -5.5%
42 | COC(=O)c1sc(NC(=O)COc2ccccc2OC)nc1C | -3%
43 | COCCOC(=O)c1[nH]c2c(c1C)C(=O)CC(c1cc(OC)ccc1OC)C2 (stereo unspecified) | 16.4%
44 | COc1cc(C2=NOC(C(=O)Nc3ccc(C)cc3)C2)cc(OC)c1OC (stereo unspecified) | -9.2%
45 | CCCOc1ccc(CSc2nnc(CCC)n2N)cc1 | -13.5%
46 | CCc1cc(C(=O)Cc2cnn(-c3ccccc3)c2)c(O)cc1O | 14.9%
47 | O=C(Nc1ccccc1C(F)(F)F)N1CCN(c2ccc3nnc(-c4ccc(F)cc4)n3n2)CC1 | 13.1%
48 | CCCOc1ccc(C2C(=O)N(C3CCCCC3)CC(=O)N2CCC)cc1OC (stereo unspecified) | -24.3%

Row | SMILES | cytotoxicity
49 | O=C(O)c1cc(-c2ccccc2)nc2ccccc12 | -1.2%
50 | COc1ccc(N2C(=O)CC(N3CCN(c4nc5ccccc5s4)CC3)C2=O)cc1 (stereo unspecified) | 7.5%
51 | CCCCN(CCCC)S(=O)(=O)c1ccc(C(=O)Nc2nnc(CSC)o2)cc1 | 73.1% (active)
52 | Cc1cc(C)n(C(=O)CNC(=O)COc2ccccc2)n1 | -2.7%
53 | O=C(Cc1ccccc1)N1CCCC1c1ccccc1 (stereo unspecified) | -22.3%
54 | CC(=O)N(Cc1cc2ccc(C)c(C)c2n2nnnc12)C1CCCC1 | -3.5%
55 | Cc1ccc(C)c(Cn2c(=O)n(CCCC(=O)NCc3ccco3)c(=O)c3ccccc32)c1 | 60.2% (active)
56 | CCCc1nc(N2CCOCC2)c(C#N)c2c1CCCC2 | -18.8%
57 | Cc1ccc(S(=O)(=O)NC(=O)Nn2c(C)nnc2C)cc1 | -7.7%
58 | CC1CCCCN1S(=O)(=O)c1coc(C(N)=O)c1 (stereo unspecified) | -2.9%
59 | CCC(C)NC(=O)CCS(=O)(=O)c1ccc2c(c1)n(C)c(=O)c(=O)n2C (stereo unspecified) | -0.5%
60 | CCOc1cccc(-c2nnc3n2N=C(c2cc(OC)ccc2OC)CS3)c1 | 28.5%
61 | COC(=O)Nc1nc2ccc(Sc3ccccc3)cc2[nH]1 | 60.6% (active)
62 | COc1ccc(S(=O)(=O)n2cnc3cc(C)c(C)cc32)cc1C | 20.4%
63 | CCCc1ccc(Oc2cn[nH]c2-c2ccc(O)c(C)c2O)cc1 | 103% (active)
64 | O=C(c1ccco1)N1CCN(C(=O)c2cccc3c2C(=O)N(C2CCCCC2)C3)CC1 | -10%
65 | O=C1CSC(c2ccccc2F)N1c1cc(Cl)ccc1O (stereo unspecified) | 9.2%
66 | Cc1ccc(Cl)cc1N1CCN(Cc2nnnn2C2CCCCC2)CC1 | -16%
67 | CCN(CC)c1ccc2c(c1)C(=O)N(C)C2=O | 11.6%
68 | O=C1C=C(O)CC(c2ccc(Cl)cc2)C1 (stereo unspecified) | 31.1%
69 | COc1ccc(-c2nnc(SCc3ncc(-c4ccccc4)o3)o2)cc1 | -2.9%
70 | COc1ccc(S(=O)(=O)n2nc(OC(=O)c3ccc(C)cc3)cc2N)cc1 | -9.2%
71 | Cc1cccc(N=c2oc3cc(O)ccc3cc2C(N)=O)c1 | 59.6% (active)
72 | c1ccc(-c2nnc(N3CCN(c4ccccn4)CC3)c3ccccc23)cc1 | 5.2%

Row | SMILES | cytotoxicity
73 | COc1ccc(CCNC(=O)Cn2c(-c3nonc3N)nc3ccccc32)cc1OC | 6.6%
74 | Cc1ccc(C(C(=O)NC(C)(C)C)N(CC2CCCO2)C(=O)Cn2nnc(-c3ccc(C)o3)n2)cc1 (stereo unspecified) | -0.4%
75 | CCOC(=O)c1cccc(NC(=O)c2cnc3ccccc3n2)c1 | 0.8%
76 | CCCCCn1c(N)c(C#N)c2nc3ccccc3nc21 | 3.3%
77 | Cc1ccc(C2(C(F)(F)F)NC(=O)N3CCN=C3S2)cc1 (stereo unspecified) | 81.6% (active)
78 | COc1ccc(NC(=O)CNc2cccc(C#N)c2)cc1Cl | 2.9%
79 | Cc1nn(Cc2ccc(Cl)cc2)c(C)c1NC(=O)c1cc(-c2ccc3c(c2)OCO3)on1 | 35.4%
80 | CCc1nc(N2CCN(C(=O)c3ccccc3)CC2)c(C#N)c2c1COC(C)(C)C2 | -1%
81 | COc1ccc(CCC(=O)NCc2ccco2)cc1 | -5.5%
82 | Clc1ccc2nc(CN3CCCc4ccccc43)cn2c1 | 23.1%
83 | Cc1ccccc1-n1c(C)nnc1SCC(=O)N1CC(=O)Nc2ccccc21 | 4.2%
84 | CCn1c(=O)cc(SCC(=O)Nc2cccnc2)c2ccccc21 | -11.6%
85 | COc1ccccc1-n1c(=O)oc2ccc(Cl)cc2c1=O | 59.7% (active)
86 | COc1ccc(-c2nnc3n2N=C(c2ccccc2)CS3)cc1OC | -2.9%
87 | COc1ccccc1N1CCN(Cc2ccco2)CC1 | -25.7%
88 | Cc1[nH]c2ccccc2c1NC(=O)CN1CCN(c2cccc(C(F)(F)F)c2)CC1 | 62.1% (active)
89 | CCC(=O)Nc1nonc1-c1nc2ccccc2n1CC(C)C | 25.7%
90 | Cn1c(=O)[nH]c(=O)c2c1nc(CN1CCN(c3cccc(Cl)c3)CC1)n2Cc1ccccc1Cl | -3.5%
91 | COc1ccc(C2CC(=O)c3cnc(NC(=O)c4cc(OC)cc(OC)c4)nc3C2)cc1 (stereo unspecified) | -16.4%
92 | CCN1CCN(c2ccc(NC(=O)COc3ccccc3Cl)cc2)CC1 | -13.4%
93 | O=C(CCNC(=O)Cn1ccc2ccccc2c1=O)NCCCN1CCN(c2ccccc2F)CC1 | -10.7%
94 | COc1ccc(CN(C(=O)CSc2nnc(-c3ccc(F)cc3)o2)c2ccc(F)cc2)cc1 | 3%
95 | O=C(OC1CCCCC1)c1ccc(NC(=O)c2ccco2)cc1 | 58.1% (active)
96 | Cc1cc(=O)c2ccccc2[nH]1 | -8.3%
